Assay results published in the supplement of paper PMC10849652.
Targets with a hit are over-represented here; the source holds about 8,800 in all. About 0.5% of all pairs of compound and target were hits. A number with no mark means an inactive call.

Columns and labels:
Assay in all cases: log2 fold change, soluble protein after heating vs DMSO (PISA); higher = thermal stabilisation; K562 lysate, 10 uM; active = over 0.2 and 3.5 SD of the protein, either way, in both replicates (recomputed)
erlotinib = compound: C#Cc1cccc(Nc2ncnc3cc(OCCOC)c(OCCOC)cc23)c1 [erlotinib]
How it was run: (§1)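 Soluble protein was defined as the supernatant remaining after 21,000xg for 90 min, following pooling of heated aliquots and adjustment to 0.5% NP-40 at 4°C. Before that, crude K562 extract at 1 mg/mL protein in PBS pH 7.4 with 1 mM MgCl2 was treated with 10 μM compound for 30 min and heated for 3 min across 48°C-58°C. Quantification used TMTpro 16plex LC-MS/MS with channel sums equalised, and values are log-two fold changes in thermal stability relative to solvent controls from duplicates.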

[1] = compound: C/C(=N\NC(=O)C1=CC(=CC=C1)S(=O)(=O)N2CCOCC2)/C3=C(C=CC(=C3)Cl)O
How it was run: as §1

[2] = compound: C1=CC(=CC=C1C2=NC3=C(N2)C=C(C=C3)C(=O)N)OC4=CC=C(C=C4)Cl
How it was run: as §1

[3] = compound: C1=CC2=C(C=CC(=C2)/C=C\3/C(=O)NC(=NCC4=CC=CS4)S3)N=C1
How it was run: as §1

[4] = compound: C1=CC=C2C(=C1)C3=NNC4=CC=CC(=C43)C2=O
How it was run: as §1

[5] = compound: C1CCN(C1)C(=O)NC2=CC=CC(=C2)NC3=NC=C(C(=N3)NCCC4=CN=CN4)Br
How it was run: as §1

[6] = compound: C1CN(CCC1(CC2=CC=C(C=C2)Cl)N)C3=NC=NC4=C3C=CN4
How it was run: as §1

[7] = compound: CC(=O)c1cnc2ccc(-c3cc(Cl)c(O)c(Cl)c3)nc2c1N[C@H]1CC[C@H](CN(C)C)CC1
How it was run: as §1

[8] = compound: CC(C)C1=C2N=C(C=C(N2N=C1)NCC3=CC=CC=C3)NCCCCCCN
How it was run: as §1

[9] = compound: CC1=C(C(CC(=O)N1)C2=CC=C(C=C2)C(F)(F)F)C(=O)NC3=C(C=C4C(=C3)C=NN4)F
How it was run: as §1

[10] = compound: CC1=C(C2=C(C=C1)C(=O)C3=CC=CC=C3N2CCCN)C
How it was run: as §1

[11] = compound: CC1=C(C=C(C=C1)NC(=O)C2=CC(=CC=C2)C(C)(C)C#N)NC3=CC4=C(C=C3)N=CN(C4=O)C
How it was run: as §1

[12] = compound: CC1=CC=C(C=C1)SC2=C3C=C(SC3=CN=C2)C(=O)N
How it was run: as §1

[13] = compound: C1=CC2=NC=CN=C2C=C1/C=C/3\C(=O)NC(=O)S3
How it was run: as §1

[14] = compound: C1=CC=C(C=C1)C2=NC(=C(N2)C3=CC=NC=C3)C4=CC(=C(C=C4)Cl)O
How it was run: as §1

IRAK-1-4 Inhibitor I = compound: C1COCCN1CCN2C3=CC=CC=C3N=C2NC(=O)C4=CC(=CC=C4)[N+](=O)[O-] [IRAK-1-4 Inhibitor I]
How it was run: as §1

ibrutinib = compound: C=CC(=O)N1CCC[C@@H](n2nc(-c3ccc(Oc4ccccc4)cc3)c3c(N)ncnc32)C1 [ibrutinib]
How it was run: as §1

ralimetinib = compound: CC(C)(C)Cn1c(N)nc2ccc(-c3[nH]c(C(C)(C)C)nc3-c3ccc(F)cc3)nc21 [ralimetinib]
How it was run: as §1

[15] = compound: CC(C)(O)CC(=O)NCCn1ccc2ncnc(Nc3ccc(Oc4cccc(C(F)(F)F)c4)c(Cl)c3)c21
How it was run: as §1

[16] = compound: CC1=C(C=C(C=C1)NC(=O)C2=CC(=CC=C2)N(C)C)NC(=O)C3=CC=C(C=C3)O
How it was run: as §1

UniProt Q6TDU7, sequence (Q6TDU7 whole entry, looked up): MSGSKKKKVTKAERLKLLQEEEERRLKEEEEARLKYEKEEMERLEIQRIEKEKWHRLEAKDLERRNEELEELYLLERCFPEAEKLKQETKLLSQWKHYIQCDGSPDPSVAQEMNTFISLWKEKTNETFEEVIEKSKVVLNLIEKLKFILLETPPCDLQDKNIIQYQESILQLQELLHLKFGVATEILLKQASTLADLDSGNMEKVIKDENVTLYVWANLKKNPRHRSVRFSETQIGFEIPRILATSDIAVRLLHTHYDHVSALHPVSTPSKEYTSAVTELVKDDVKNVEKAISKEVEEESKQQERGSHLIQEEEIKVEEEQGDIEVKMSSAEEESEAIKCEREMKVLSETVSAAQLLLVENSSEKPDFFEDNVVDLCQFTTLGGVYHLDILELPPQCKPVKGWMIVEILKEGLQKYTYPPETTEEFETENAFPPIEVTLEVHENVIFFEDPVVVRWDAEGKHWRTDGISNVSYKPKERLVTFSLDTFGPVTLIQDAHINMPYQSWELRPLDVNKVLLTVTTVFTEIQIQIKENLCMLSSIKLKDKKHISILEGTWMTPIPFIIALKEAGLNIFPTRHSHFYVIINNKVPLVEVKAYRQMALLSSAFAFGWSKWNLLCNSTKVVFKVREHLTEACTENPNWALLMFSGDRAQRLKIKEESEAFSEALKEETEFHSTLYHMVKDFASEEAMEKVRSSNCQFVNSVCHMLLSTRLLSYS
UniProt O76039, sequence (O76039 whole entry, looked up): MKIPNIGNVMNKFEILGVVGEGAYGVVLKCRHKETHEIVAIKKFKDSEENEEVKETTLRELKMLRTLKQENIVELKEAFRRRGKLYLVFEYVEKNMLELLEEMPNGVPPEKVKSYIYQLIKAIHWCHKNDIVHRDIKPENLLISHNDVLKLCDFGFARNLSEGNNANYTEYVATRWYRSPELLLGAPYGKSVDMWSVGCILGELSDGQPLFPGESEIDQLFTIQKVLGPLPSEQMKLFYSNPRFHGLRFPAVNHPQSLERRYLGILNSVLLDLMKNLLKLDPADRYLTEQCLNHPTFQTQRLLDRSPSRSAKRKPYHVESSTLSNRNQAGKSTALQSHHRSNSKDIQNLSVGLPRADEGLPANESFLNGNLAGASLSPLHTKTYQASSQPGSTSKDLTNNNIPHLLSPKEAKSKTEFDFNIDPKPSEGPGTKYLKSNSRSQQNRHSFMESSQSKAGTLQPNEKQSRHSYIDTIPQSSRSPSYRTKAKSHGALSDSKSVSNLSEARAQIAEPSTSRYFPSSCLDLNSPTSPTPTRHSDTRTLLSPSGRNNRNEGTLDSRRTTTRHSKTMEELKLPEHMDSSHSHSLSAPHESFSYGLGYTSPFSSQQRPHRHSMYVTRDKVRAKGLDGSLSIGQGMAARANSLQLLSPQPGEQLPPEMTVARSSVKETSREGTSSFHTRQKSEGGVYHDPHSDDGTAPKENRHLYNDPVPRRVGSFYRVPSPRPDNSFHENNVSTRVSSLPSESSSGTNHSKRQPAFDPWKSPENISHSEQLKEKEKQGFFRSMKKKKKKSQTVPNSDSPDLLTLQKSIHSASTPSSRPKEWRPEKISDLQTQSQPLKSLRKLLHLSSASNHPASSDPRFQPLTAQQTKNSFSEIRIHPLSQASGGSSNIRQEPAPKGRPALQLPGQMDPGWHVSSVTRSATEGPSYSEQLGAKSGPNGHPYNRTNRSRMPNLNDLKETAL
UniProt Q9C0D2, sequence (Q9C0D2 whole entry, looked up): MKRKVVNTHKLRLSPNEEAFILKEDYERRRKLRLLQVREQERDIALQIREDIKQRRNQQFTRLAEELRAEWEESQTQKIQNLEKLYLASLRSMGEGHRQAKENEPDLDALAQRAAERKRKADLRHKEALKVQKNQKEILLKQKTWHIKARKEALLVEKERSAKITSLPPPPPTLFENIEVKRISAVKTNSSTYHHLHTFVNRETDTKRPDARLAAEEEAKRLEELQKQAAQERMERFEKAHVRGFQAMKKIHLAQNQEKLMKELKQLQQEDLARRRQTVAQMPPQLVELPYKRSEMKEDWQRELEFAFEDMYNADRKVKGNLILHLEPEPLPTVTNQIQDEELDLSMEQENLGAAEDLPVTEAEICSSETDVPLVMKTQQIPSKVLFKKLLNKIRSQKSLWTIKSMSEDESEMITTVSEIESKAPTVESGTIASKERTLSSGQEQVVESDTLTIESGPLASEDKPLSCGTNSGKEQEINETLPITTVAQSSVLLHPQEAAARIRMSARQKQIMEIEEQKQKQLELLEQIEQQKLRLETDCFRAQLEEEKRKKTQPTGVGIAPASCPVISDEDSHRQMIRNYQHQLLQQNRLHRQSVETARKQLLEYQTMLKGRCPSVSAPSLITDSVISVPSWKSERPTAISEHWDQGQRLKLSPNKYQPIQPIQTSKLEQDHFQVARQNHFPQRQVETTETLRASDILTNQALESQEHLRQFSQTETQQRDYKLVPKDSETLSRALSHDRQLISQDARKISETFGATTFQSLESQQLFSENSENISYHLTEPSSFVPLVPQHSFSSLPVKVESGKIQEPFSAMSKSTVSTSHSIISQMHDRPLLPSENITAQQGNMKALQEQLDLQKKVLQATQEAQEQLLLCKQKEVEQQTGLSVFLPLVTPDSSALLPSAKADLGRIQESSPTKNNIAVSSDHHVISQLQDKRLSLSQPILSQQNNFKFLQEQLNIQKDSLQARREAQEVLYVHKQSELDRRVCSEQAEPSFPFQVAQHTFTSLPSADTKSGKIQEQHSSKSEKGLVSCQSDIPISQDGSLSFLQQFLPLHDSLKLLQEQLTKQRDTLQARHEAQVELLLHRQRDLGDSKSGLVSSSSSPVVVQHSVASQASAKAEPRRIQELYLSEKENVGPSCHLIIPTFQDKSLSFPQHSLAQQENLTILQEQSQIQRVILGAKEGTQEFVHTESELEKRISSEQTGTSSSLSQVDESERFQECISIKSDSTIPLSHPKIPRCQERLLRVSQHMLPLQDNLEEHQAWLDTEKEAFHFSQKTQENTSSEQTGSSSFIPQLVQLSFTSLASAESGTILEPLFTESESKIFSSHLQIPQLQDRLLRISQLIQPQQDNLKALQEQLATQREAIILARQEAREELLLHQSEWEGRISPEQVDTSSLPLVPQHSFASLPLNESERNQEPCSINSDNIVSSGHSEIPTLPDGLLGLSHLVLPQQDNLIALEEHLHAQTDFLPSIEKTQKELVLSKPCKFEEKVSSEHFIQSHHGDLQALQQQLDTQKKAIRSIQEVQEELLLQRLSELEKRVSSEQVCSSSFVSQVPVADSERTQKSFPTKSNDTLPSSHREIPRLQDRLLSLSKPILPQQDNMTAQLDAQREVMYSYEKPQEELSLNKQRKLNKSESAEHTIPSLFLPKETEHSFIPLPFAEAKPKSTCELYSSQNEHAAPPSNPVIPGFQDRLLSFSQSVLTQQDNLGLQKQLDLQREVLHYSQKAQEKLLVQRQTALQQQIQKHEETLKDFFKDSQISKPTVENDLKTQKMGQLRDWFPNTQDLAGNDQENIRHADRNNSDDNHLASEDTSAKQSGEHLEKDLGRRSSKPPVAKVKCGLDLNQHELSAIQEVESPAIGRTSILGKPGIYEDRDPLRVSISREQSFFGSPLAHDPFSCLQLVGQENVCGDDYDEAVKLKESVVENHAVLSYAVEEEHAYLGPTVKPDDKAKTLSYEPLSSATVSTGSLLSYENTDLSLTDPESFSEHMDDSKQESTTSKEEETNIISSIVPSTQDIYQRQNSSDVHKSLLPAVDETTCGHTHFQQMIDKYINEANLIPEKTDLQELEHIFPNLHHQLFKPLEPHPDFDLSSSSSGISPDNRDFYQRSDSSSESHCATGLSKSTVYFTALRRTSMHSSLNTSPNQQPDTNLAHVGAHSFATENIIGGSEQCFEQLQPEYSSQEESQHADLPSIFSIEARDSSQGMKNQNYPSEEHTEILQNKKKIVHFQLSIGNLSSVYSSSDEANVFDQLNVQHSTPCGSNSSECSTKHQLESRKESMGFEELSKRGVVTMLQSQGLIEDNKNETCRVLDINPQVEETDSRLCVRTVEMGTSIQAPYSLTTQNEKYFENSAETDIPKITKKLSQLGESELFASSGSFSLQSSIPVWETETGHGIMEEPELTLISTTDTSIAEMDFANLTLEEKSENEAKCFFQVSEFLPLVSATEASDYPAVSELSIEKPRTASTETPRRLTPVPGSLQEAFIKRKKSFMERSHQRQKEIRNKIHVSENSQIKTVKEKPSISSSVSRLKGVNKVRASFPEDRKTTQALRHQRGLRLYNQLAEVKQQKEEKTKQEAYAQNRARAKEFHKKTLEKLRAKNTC
UniProt Q96LT7, sequence (Q96LT7 whole entry, looked up): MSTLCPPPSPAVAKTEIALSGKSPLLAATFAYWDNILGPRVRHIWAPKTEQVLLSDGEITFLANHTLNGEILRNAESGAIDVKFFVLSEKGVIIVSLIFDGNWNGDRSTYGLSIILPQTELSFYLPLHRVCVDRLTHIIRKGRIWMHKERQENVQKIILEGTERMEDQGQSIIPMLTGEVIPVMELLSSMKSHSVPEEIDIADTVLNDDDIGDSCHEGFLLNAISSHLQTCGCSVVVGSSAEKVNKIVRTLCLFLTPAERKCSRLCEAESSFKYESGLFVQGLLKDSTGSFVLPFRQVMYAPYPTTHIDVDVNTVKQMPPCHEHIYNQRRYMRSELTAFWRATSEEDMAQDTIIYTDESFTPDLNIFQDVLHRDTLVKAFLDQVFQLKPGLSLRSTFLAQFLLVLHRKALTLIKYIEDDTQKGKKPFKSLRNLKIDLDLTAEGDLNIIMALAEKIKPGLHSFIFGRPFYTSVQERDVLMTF

| Target | log2 fold change (erlotinib) | log2 fold change [1] | log2 fold change [2] | log2 fold change [3] | log2 fold change [4] | log2 fold change [5] | log2 fold change [6] | log2 fold change [7] | log2 fold change [8] | log2 fold change [9] | log2 fold change [10] | log2 fold change [11] | log2 fold change [12] | log2 fold change [13] | log2 fold change [14] | log2 fold change (IRAK-1-4 Inhibitor I) | log2 fold change (ibrutinib) | log2 fold change (ralimetinib) | log2 fold change [15] | log2 fold change [16] |
| --- | --- | --- | --- | --- | --- | --- | --- | --- | --- | --- | --- | --- | --- | --- | --- | --- | --- | --- | --- | --- |
| BAHCC1 (UniProt Q9P281) | -0.047 | 0.026 | 0.076 | -0.126 | -0.009 | -0.101 | -0.11 | -0.045 | -0.018 | -0.114 | -0.008 | 0.013 | 0.074 |  |  |  |  |  |  |  |
| CEP295 isoform 3 (UniProt Q9C0D2) | -0.063 |  | -0.02 |  |  | 0.015 | 0.111 | -0.048 | -0.019 | 0.02 |  | 0.041 | 0.053 | 0.051 | -0.092 | -0.143 | -0.182 | 0.005 | 0.009 | 0 |
| CDK2 (UniProt P24941) | -0.026 | -0.152 | 0.051 |  | 0.237 | 0.135 | 0.004 | 0.362 (active) | -0.036 | -0.026 | -0.016 | -0.017 | -0.015 | -0.003 | 0.008 | 0.014 | -0.031 | -0.038 | 0.006 | -0.003 |
| C9orf72 (UniProt Q96LT7) | -0.043 |  | 0.056 |  |  | 0.056 | -0.068 | -0.004 | 0.025 | -0.066 | 0.014 | -0.003 | 0.038 | -0.01 | -0.041 | -0.042 | -0.079 | -0.011 | -0.021 | -0.023 |
| BMT2 (UniProt Q1RMZ1) |  |  |  |  |  |  |  |  |  | 0.586 |  |  |  |  |  |  |  |  |  |  |
| CCDC130 (UniProt P13994) | -0.045 |  | 0.28 |  |  | -0.152 | -0.016 |  | -0.112 |  |  | 0.252 |  | 0.032 | -0.224 | 0.025 | -0.232 | 0.181 | 0.077 | 0.072 |
| CDKL5 (UniProt O76039) |  | -0.216 |  | -0.08 | 0.339 | 0.423 | 0.085 | 0.088 |  |  | -0.351 | 0.111 | -0.019 |  |  |  |  |  |  |  |
| CDK11A (UniProt Q9UQ88) | 0.053 |  | -0.128 |  |  |  |  | 0.414 (active) | -0.036 | -0.03 | -0.022 | 0.002 | -0.014 | -0.037 | 0.027 | -0.009 | 0.022 | 0.003 | 0.056 | 0.025 |
| CASC1 (UniProt Q6TDU7) |  |  |  |  |  |  |  |  |  |  |  |  |  | 1.74 (active) | -0.03 | 0.179 | 0.24 | 0.078 | -0.093 | 0.097 |
| BUD13 (UniProt Q9BRD0) | -0.04 |  | -0.02 |  |  | -0.046 | -0.162 |  | -0.051 | -0.051 | -0.219 | 0.013 |  | 0.054 | 0.054 | -0.066 | 0.07 | 0.033 | 0.034 | -0.013 |
